PubChem BioAssay (NCATS)
Inconclusive results are not listed. Calls of active or inactive are those of the source. Unless noted, calls follow the shape of the full dose curve.

Legend:
[1] = Primary qHTS for small molecule stabilizers of the endoplasmic reticulum resident proteome: Secreted ER Calcium Modulated Protein (SERCaMP) assay (AID 1508630; active = well fitted curve in the direction sought with a large enough effect; an effect the other way counts as inactive or inconclusive)
Outline: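 The SH-SY5Y reporter protocol was run at 3 concentrations up to 38.3 uM (primary) or 11 concentrations (follow-up): 16 h compound, 100 nM thapsigargin for 4 h, then extracellular luciferase luminescence.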

[2] = A High-Content qHTS Against Drug Library for the Identification of Small Molecules that Inhibit DYT1 Early Onset Primary Dystonia-Associated Cell Pathology (AID 1645839)
Outline: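 Cells were seeded and left for 24 h, then dosed with compound alongside tetracycline induction of mutant EGFP-TorsinA. They were incubated for 48 h, fixed in 4% paraformaldehyde, permeabilized and imaged for mislocalization (%pathology) and cell count.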

[3] = molecular target: Cytochrome P450 2D6 (Homo sapiens) (UniProt P10635); test: Cytochrome P450 family 2 subfamily D member 6 (CYP2D6) small molecule antagonists: luciferase biochemical (cell-free) qHTS assay (AID 1645840; active = well fitted curve in the direction sought with a large enough effect in the repeat runs; an effect the other way counts as inactive or inconclusive; also: nearly all actives have a fitted effect of over 55% in size; also: potency is read from the fitted curve at half-maximal effect)
Cytochrome P450 2D6 (Homo sapiens), sequence (P10635 whole entry, looked up): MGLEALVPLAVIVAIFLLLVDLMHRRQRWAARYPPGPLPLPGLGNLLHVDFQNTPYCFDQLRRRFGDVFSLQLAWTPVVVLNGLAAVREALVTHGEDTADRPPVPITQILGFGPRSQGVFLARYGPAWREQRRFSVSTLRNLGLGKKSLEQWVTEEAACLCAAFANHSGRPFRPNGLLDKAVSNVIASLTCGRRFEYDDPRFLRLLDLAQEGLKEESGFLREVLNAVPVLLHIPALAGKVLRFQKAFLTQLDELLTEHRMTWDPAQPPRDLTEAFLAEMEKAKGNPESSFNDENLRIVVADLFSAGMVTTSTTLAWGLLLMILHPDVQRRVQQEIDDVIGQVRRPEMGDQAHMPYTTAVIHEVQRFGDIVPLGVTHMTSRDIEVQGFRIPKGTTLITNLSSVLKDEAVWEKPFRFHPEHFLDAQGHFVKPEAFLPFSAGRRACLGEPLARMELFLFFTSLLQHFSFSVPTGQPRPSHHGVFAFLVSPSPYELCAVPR
Outline: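 P450-Glo CYP2D6 system: proluciferin substrate converted by enzyme to luciferin, read by luminescence proportional to activity. Enzyme-substrate mix with compound 10 min at room temperature, then NADPH regeneration 1 h before detection reagent.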

[4] = molecular target: Cytochrome P450 2C9 (Homo sapiens) (UniProt P11712); test: Cytochrome P450 family 2 subfamily C member 9 (CYP2C9) small molecule antagonists: luciferase biochemical (cell-free) qHTS assay (AID 1645842; active = well fitted curve in the direction sought with a large enough effect in the repeat runs; an effect the other way counts as inactive or inconclusive; also: nearly all actives have a fitted effect of over 55% in size)
Cytochrome P450 2C9 (Homo sapiens), sequence (P11712 whole entry, looked up): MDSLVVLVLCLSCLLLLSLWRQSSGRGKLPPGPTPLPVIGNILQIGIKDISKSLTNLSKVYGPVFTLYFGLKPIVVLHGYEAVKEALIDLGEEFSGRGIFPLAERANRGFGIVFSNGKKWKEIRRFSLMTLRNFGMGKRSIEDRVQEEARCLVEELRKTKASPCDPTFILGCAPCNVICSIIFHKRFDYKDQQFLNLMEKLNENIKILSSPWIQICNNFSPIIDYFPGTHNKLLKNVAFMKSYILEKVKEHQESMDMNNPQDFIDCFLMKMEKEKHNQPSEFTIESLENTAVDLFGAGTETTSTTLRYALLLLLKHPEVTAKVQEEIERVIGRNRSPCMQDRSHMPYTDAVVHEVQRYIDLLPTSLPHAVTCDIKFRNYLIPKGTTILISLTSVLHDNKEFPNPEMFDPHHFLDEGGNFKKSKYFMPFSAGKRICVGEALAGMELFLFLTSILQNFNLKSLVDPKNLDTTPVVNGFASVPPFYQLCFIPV
Outline: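 P450-Glo CYP2C9 system: proluciferin substrate with enzyme in mix containing 0.4% BSA, 10 min at room temperature, then NADPH regeneration solution added and incubated 1 h at 37C. Detection reagent stopped reaction; luminescence read after 20 min as RLU.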

[5] = molecular target: N-terminal Xaa-Pro-Lys N-methyltransferase 1 (Homo sapiens) (UniProt Q9BV86); test: Confirmatory qHTS for Inhibitors of N-terminal methyltransferase 1 (NTMT1): MTaseGlo Assay (AID 1645874; active = well fitted curve in the direction sought with a large enough effect; an effect the other way counts as inactive or inconclusive;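 also: luminescence from SAH made as NTMT1 methylates SPKRIA peptide using SAM; nearly all actives have a fitted effect of over 65% in size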)
N-terminal Xaa-Pro-Lys N-methyltransferase 1 (Homo sapiens), sequence (Q9BV86 whole entry, looked up): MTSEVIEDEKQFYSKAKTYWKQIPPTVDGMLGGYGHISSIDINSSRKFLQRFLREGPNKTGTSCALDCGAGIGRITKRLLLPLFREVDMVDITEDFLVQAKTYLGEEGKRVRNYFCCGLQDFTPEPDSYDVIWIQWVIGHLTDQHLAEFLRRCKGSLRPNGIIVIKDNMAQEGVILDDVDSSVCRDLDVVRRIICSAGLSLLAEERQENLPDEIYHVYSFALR
Outline: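 Inhibition was derived from luminescence after SAH-to-ATP conversion, scaled between no-enzyme and DMSO wells, then fitted by 4-parameter Hill. Conditions: 125 nM NTMT1, 100 uM SAM, 1 uM SPKRIA, 30 min RT.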

[6] = Cytotoxicity counterscreen for inhibitors of SARS-CoV-2 cell entry (AID 1645845); also: nearly all actives have a fitted effect of over 50% in size
Outline: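 Counterscreen run in the same HEK293-ACE2 line as the pseudotyped-particle entry assay, without particles. Viability after 48 h at 37 C was read as ATP luminescence, scaled between cell-containing and cell-free wells.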

[7] = Primary qHTS to identify inhibitors of SARS-CoV-2 cell entry (AID 1645846); details: activity change, negative = inhibition: at 57.1 µM (top of the series) unless noted; also: nearly all actives have a fitted effect of over 45% in size; also: potency is read from the fitted curve at half-maximal effect
Outline: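 Using luciferase-reporting pseudoviruses carrying Wuhan-Hu-1 spike, the screen tracks entry into stably ACE2-expressing cells over 48 hr. Activity is expressed relative to spike particles versus particles lacking any fusion protein.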

[8] = Primary qHTS for inhibitors of nuclear receptor binding SET domain protein 2 (NSD2) in an isogenic RCH-ACV NSD2 p.E1099K mutant (9B) (AID 1645876; active = well fitted curve in the direction sought with a large enough effect; an effect the other way counts as inactive or inconclusive; also: nearly all actives have a fitted effect of over 70% in size)
[9] = Primary qHTS for inhibitors of nuclear receptor binding SET domain protein 2 (NSD2) in an RCH-ACV wild type WT cells (2C) (AID 1645877; active = well fitted curve in the direction sought with a large enough effect; an effect the other way counts as inactive or inconclusive; also: nearly all actives have a fitted effect of over 70% in size)
[10] = Confirmatory qHTS to identify inhibitors of SARS-CoV-2 cell entry (AID 1645844); also: potency is read from the fitted curve at half-maximal effect; nearly all actives have a fitted effect of over 45% in size
Outline: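 HEK293-ACE2, overnight seeding; cpd 1 h, 37C/5% CO2; + SARS-CoV-2-S MLV PP (Wuhan-Hu-1, ΔC19); 48 h; Bright-Glo luminescence. Data normalised to S PP and bald PP wells.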

[11] = VSVG counterscreen qHTS to identify inhibitors of SARS-CoV-2 cell entry (AID 1645847); also: potency is read from the fitted curve at half-maximal effect; nearly all actives have a fitted effect of over 65% in size
Outline: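 Entry of VSV-G pseudotyped particles into human ACE2-expressing HEK293 cells was measured by luciferase luminescence 48 h after infection, with compound added 1 h beforehand.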

Measured: Potency

CN(C)CCc1c[nH]c2cccc(O)c12
inactive: [1] | [2] | [4] | [5]
active: [3] 12.5 µM

C[N+]1(C)[C@@H]2CC[C@H]1CC(OC(=O)C(CO)c1ccccc1)C2 (stereo not given in full)
not listed: [5] | [10] | [11]
inactive: all other assays above

CCN1CCCC1CNC(=O)C(O)(c1ccccc1)c1ccccc1 (stereo not given)
inactive: [1] | [2] | [4] | [8] | [9]
active: [3] 3.09 µM

Oc1c(Cl)cc(Cl)cc1Sc1cc(Cl)cc(Cl)c1O
active: [10] 2.71 µM | [7] 20 µM | [11] 4.82 µM

CC1=CC(=O)c2ccccc2C1=O
active: [10] 19.2 µM | [11] 6.81 µM
inactive: [6]
